This note sets out measurements from PubChem BioAssay (NCI).

Some test systems named below: SR leukemia; RPMI-8226 leukemia; OVCAR-5 ovarian; OVCAR-4 ovarian; SK-OV-3 ovarian; IGROV1 ovarian; OVCAR-3 ovarian; HS 578T breast; NCI/ADR-RES ovarian; T-47D breast; BT-549 breast; MDA-MB-435 melanoma; SW-620 colon; MCF7 breast; HCT-116 colon; HCC-2998 colon; KM12 colon; MDA-MB-468 breast; OVCAR-8 ovarian.
Common to all, as to test: NCI-60 one-dose screen, 48 h (100 = growth as untreated, 0 = no growth, -100 = all killed)
What all share (details): 10 µM unless noted

This is part of a sample that, as a whole, favours compounds with a hit. Of some 83,000 tested, about 20% had one in any assay.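 Method: cells in 96-well plates; compound added at one concentration; 48 h incubation; percent growth measured; values under 10 scored active.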 A number with no mark means an inactive call. Active and inactive are the calls of the source.

`Cc1ccc(-n2c(-c3cc4ccccc4nc3Cl)noc2=O)cc1`: the growth is 31.8% in the assay with SR leukemia; 81.2% with RPMI-8226 leukemia; 98.1% with OVCAR-5 ovarian; 92.5% in the assay on OVCAR-4 ovarian; 80.1% with SK-OV-3 ovarian; 90.9% with IGROV1 ovarian. In addition, the growth was 99.8% in the assay with OVCAR-3 ovarian; 80.9% with HS 578T breast; 52.3% in the assay with NCI/ADR-RES ovarian; 63.9% in the assay with T-47D breast; 81.1% in the assay on BT-549 breast; 6.44% (active) with MDA-MB-435 melanoma. Also, the growth in the assay with SW-620 colon was 68.9%; in the assay with MCF7 breast, 64.5%; in the assay on HCT-116 colon it was 86%; in the assay on HCC-2998 colon, 90.9%; in the assay with KM12 colon it was 55%; with MDA-MB-468 breast, 16.2%.
In the case of `Cn1cc(-c2cc3nc(-c4cn(C)c5ncc(Br)cc45)cc(N)n3n2)c2ccccc21`, the growth in the assay on SR leukemia is -20.7% (active); in the assay with RPMI-8226 leukemia, -2.62% (active); with OVCAR-8 ovarian, -10.9% (active); in the assay on OVCAR-5 ovarian, -49.5% (active); with OVCAR-4 ovarian, 20%; in the assay on SK-OV-3 ovarian, -24% (active). Moreover, the growth in the assay on IGROV1 ovarian was -23.8% (active); in the assay with HS 578T breast, -19.7% (active); with NCI/ADR-RES ovarian, -23.5% (active); in the assay with T-47D breast it was -40.9% (active); in the assay on BT-549 breast it was -73% (active); in the assay with MDA-MB-435 melanoma, -70.8% (active). Also, the growth in the assay with SW-620 colon was -48% (active); in the assay with HCT-116 colon, -100% (active); in the assay on HCC-2998 colon it was -89% (active); in the assay with KM12 colon, -55.5% (active); in the assay with MDA-MB-468 breast, -78.9% (active).
Take `N#Cc1c(-c2cccc(Cl)c2Cl)cc(-c2ccc3ccccc3c2)[nH]c1=O`: the growth in the assay on SR leukemia was 67.4%; with RPMI-8226 leukemia, 68.3%; in the assay with OVCAR-8 ovarian, 41.5%; in the assay with OVCAR-5 ovarian, 77.4%; with OVCAR-4 ovarian, 4.49% (active); in the assay on SK-OV-3 ovarian, 99.7%. Moreover, the growth in the assay with IGROV1 ovarian is 65.1%; with NCI/ADR-RES ovarian, 42.4%; with T-47D breast, 37.6%; with BT-549 breast, -5.5% (active); in the assay on MDA-MB-435 melanoma, 94.9%; in the assay on MCF7 breast it was 52.9%. Besides, the growth in the assay with HCT-116 colon was 2.78% (active); in the assay with HCC-2998 colon, 75.6%; in the assay with KM12 colon, 98.4%; in the assay with MDA-MB-468 breast it was 71.4%.
As to `O=c1[nH]c2ccc(Cl)cc2cc1CSc1nccc(-c2ccc(Cl)cc2)n1`, the growth in the assay with SR leukemia was 88.6%; in the assay with RPMI-8226 leukemia, 71.3%; in the assay on OVCAR-5 ovarian, 66.4%; in the assay on OVCAR-4 ovarian, 38.9%; in the assay with SK-OV-3 ovarian, 69.2%; with IGROV1 ovarian, 59.3%. The growth in the assay with OVCAR-3 ovarian was 86.6%; in the assay on HS 578T breast it was 33.8%; in the assay on NCI/ADR-RES ovarian, 56.7%; in the assay with T-47D breast it was 41.6%; in the assay on BT-549 breast it was 23.9%; in the assay on MDA-MB-435 melanoma, 76.5%. Besides, the growth with SW-620 colon was 73.4%; in the assay on HCT-116 colon it was 30.3%; in the assay on HCC-2998 colon, 61.7%; in the assay on KM12 colon, 69.7%; with MDA-MB-468 breast, 29.7%.
On to `C=C1CCC2C3(C)COC(c4ccco4)OC3CCC2(C)C1CC(Sc1ccccc1)C1=CCOC1=O` (centres undefined), for which the growth with SR leukemia is 17.1%; with RPMI-8226 leukemia, 3.83% (active); in the assay with OVCAR-5 ovarian, 60.9%; in the assay with OVCAR-4 ovarian it was 70.2%; with SK-OV-3 ovarian, 141%; with IGROV1 ovarian it was 69.2%. In addition, the growth with OVCAR-3 ovarian was 37%; in the assay with HS 578T breast, 114%; in the assay with NCI/ADR-RES ovarian it was -17.6% (active); in the assay on T-47D breast, 77.3%; with BT-549 breast, 5.74% (active); with MDA-MB-435 melanoma, 54.1%. In addition, the growth in the assay with SW-620 colon is 34.8%; in the assay on MCF7 breast, 23.1%; in the assay on HCT-116 colon, 12%; with HCC-2998 colon, 57%; in the assay with KM12 colon it was 71.9%; in the assay with MDA-MB-468 breast it was 17%.
`O=C(COc1ccc(NC(=O)Nc2ccccc2)cc1)N=Nc1c(O)[nH]c2ccc([N+](=O)[O-])cc12`: the growth is 19.1% in the assay on SR leukemia; 53.9% in the assay with RPMI-8226 leukemia; -30.5% (active) in the assay with OVCAR-8 ovarian; 61.2% in the assay on OVCAR-5 ovarian; 7.38% (active) in the assay with OVCAR-4 ovarian; 56.7% with SK-OV-3 ovarian. For the same compound, the growth was 22.5% in the assay with IGROV1 ovarian; -8.84% (active) in the assay with HS 578T breast; 113% with NCI/ADR-RES ovarian; -43.7% (active) in the assay with T-47D breast; -42.6% (active) in the assay with BT-549 breast; 4.08% (active) with SW-620 colon. For the same compound, the growth with MCF7 breast is -2.45% (active); in the assay with HCT-116 colon, -55.9% (active); in the assay with HCC-2998 colon, -47.9% (active); in the assay with KM12 colon it was -62% (active); with MDA-MB-468 breast, -69.7% (active).
With `N=C1N=C(SCc2nc3ccccc3[nH]2)NC(=O)/C1=C/c1ccc(Cl)cc1`, the growth was 98.7% in the assay on SR leukemia; 96.9% in the assay with RPMI-8226 leukemia; 113% with OVCAR-5 ovarian; 95.6% with OVCAR-4 ovarian; 111% in the assay with SK-OV-3 ovarian; 110% in the assay on IGROV1 ovarian. Also, the growth in the assay on OVCAR-3 ovarian was 114%; with HS 578T breast, 98.3%; in the assay on NCI/ADR-RES ovarian, 100%; with T-47D breast, 93.2%; with BT-549 breast, 114%; with MDA-MB-435 melanoma, 102%. Further, the growth in the assay on SW-620 colon was 98.5%; in the assay on MCF7 breast, 96.9%; with HCT-116 colon, 105%; with HCC-2998 colon, 109%; with KM12 colon, 104%; in the assay with MDA-MB-468 breast it was 116%.
For the compound `COc1cc(OC)cc(-c2cc3ccc(N(C)C)cc3c(=O)[nH]2)c1`, the growth was 29.2% in the assay on RPMI-8226 leukemia; 5.26% (active) with OVCAR-8 ovarian; 45.5% in the assay on OVCAR-5 ovarian; 72.6% with OVCAR-4 ovarian; 40.2% in the assay with SK-OV-3 ovarian; 29.3% with IGROV1 ovarian. For the same compound, the growth with OVCAR-3 ovarian was 4% (active); in the assay with HS 578T breast, 47.3%; with NCI/ADR-RES ovarian, 0.753% (active); with T-47D breast, 82%; in the assay with MDA-MB-435 melanoma, 5.03% (active); with SW-620 colon it was 33.8%. For the same compound, the growth in the assay with MCF7 breast is 22.5%; in the assay with HCT-116 colon it was 8.72% (active); in the assay on HCC-2998 colon, 40.7%; with KM12 colon, 16.7%.
As to `COc1ccc(C(=O)/C=C/c2cc3c(cc2Br)OCO3)cc1S(N)(=O)=O`, the growth was -13.6% (active) in the assay on RPMI-8226 leukemia; -21% (active) with OVCAR-8 ovarian; -7.93% (active) in the assay with OVCAR-5 ovarian; 28% with OVCAR-4 ovarian; 69% in the assay with SK-OV-3 ovarian; 3.7% (active) in the assay with IGROV1 ovarian. Further, the growth with OVCAR-3 ovarian was -57.5% (active); in the assay with HS 578T breast, 30.3%; in the assay on NCI/ADR-RES ovarian, 13.8%; in the assay on T-47D breast, -34.1% (active); with MDA-MB-435 melanoma, 5.61% (active); in the assay with SW-620 colon it was -42.7% (active). Also, the growth in the assay on MCF7 breast was -1.63% (active); in the assay with HCT-116 colon it was -98% (active); in the assay with HCC-2998 colon, -53.8% (active); in the assay on KM12 colon it was -57.9% (active); in the assay with MDA-MB-468 breast, 23.8%.
